Bioassay records: PubChem BioAssay, several laboratories
CYP2C9 activ = increases human cytochrome P450 2C9 activity; activation factor at 5 µM; hit rate 1.4% among 96,000; AID 1024; P11712; recombinant CYP2C9, luciferin-H conversion, luminescence; stronger effect = higher value; factor 1 = untreated enzyme, 0 = blocked;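 active = activation factor of 2 or more for CYP2C9 at a 5 µM dose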;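 note: 0 = sulfaphenazole-blocked wells and 1 = vehicle-only wells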
CYP2C19 inhib = inhibitors of human CYP2C19; AID 778; P33261; hit rate 21% among 96,000; CYP2C19 Supersomes, luciferin-H EGE luminescence, 30 min; inhibition, % at 5 µM;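 active = CYP2C19 inhibition above a set limit at 5 µM in the primary screen, cut at about 50% in these data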;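 note: plate controls were negative control wells for no effect and 2.5 mM tranylcypromine positive control for full effect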
Target sequence (P33261 whole entry, looked up): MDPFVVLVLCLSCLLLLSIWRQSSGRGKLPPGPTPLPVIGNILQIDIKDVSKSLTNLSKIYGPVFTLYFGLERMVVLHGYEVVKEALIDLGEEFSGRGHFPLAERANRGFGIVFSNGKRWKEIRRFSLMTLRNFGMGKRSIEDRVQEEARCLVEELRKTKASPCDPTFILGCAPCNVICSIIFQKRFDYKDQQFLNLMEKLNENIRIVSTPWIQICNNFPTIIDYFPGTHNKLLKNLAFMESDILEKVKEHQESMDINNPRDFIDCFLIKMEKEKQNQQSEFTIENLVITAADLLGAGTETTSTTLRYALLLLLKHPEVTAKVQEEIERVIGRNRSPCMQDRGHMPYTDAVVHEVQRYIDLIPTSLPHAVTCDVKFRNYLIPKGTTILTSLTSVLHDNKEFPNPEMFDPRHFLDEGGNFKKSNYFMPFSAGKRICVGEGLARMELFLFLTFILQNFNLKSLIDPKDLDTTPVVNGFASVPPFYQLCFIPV
PostGolgi ctrl = yeast control strain growth, post-Golgi counter-screen | inhibition, % at 10 µM | efflux-deficient yeast background strain, growth absorbance A615, 16 h | hit rate 5% among 98,000
CYP2C19 act = cytochrome P450 2C19 (human) activation; P33261; recombinant CYP2C19, luciferin-H EGE luminescence; stronger effect = higher value; 0 = fully inhibited enzyme, 1 = untreated enzyme; activation factor at 5 µM; 96,000 tested, under 10 active; AID 1025;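 active = activation factor of at least 2 at 5 µM in the primary screen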;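 note: 0 = wells with 2.5 mM tranylcypromine and 1 = vehicle-only wells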
CYP2C9 inhib = blocks human cytochrome P450 2C9; hit rate 20% among 96,000; CYP2C9 Supersomes, luciferin-H conversion, luminescence; AID 777; inhibition, % at 5 µM; P11712;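 active = blocking of liver enzyme CYP2C9 beyond about 50% at 5 µM, limit read from the data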
PostGolgi yeast = growth inhibition of a yeast mutant, post-Golgi transport screen | post-Golgi transport phenotypic cell assay | inhibition, % at 10 µM | hit rate 0.9% among 98,000;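 note: yeast cells grown in 1536-well plates; yeast grown about 18 h at 30C before absorbance read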
* = called active by the depositor; / = not tested or not shown. Shown are actives, neighbours in structure and some others; about 32% of the full set was active somewhere. Cut-off read from the data, not from the text of the source, unless noted: active = inhibition above about 30%; inactive = the rest.

SMILES | CYP2C9 activ | CYP2C19 inhib | PostGolgi ctrl | CYP2C19 act | CYP2C9 inhib | PostGolgi yeast
c1ccc(Cc2nn3c(-c4ccncc4)nnc3s2)cc1 | 0.2 | 99.0* | 16.2 | 0 | 83.7* | -4.9
CC(C)(C)Cc1nc(-c2ccc(Cl)cc2)no1 | 1.1 | -10.9 | 10.9 | 1.1 | -10.6 | -7.1
CCCC1=C(C(=O)OCC)C(c2ccc(NC(C)=O)cc2)NC(=O)N1 (configuration not stated) | 1 | 2.7 | 17.6 | 1 | 4.8 | -3.9
N#CC1=C(N)C(C#N)(C#N)C(c2cccnc2)C2CC(c3ccccc3)CC=C12 (configuration not stated) | 0.4 | 20.1 | 14.0 | 0.8 | 63.8* | 70.8*
CCc1ccc(CN/C=C/C(=O)c2ccc(Br)cc2)cc1 | 1 | 1.3 | 9.9 | 1 | 2.1 | 7.4
COc1ccccc1-n1cnc2cc(C(=O)NCCCN3CCOCC3)ccc21 | 0.7 | 18.1 | -4.9 | 0.8 | 27.1 | 20.6
c1cn(CC2(Cn3ccnc3)COC2)cn1 | 1 | -13.8 | -0.8 | 1.1 | -3.0 | 1.4
CC(=O)N1CCc2ccc(C(=O)CN3CCN(c4cccc(C)c4C)CC3)cc21 | 1 | -3.8 | 0.3 | 1 | 0.4 | -0.9
CCC(C)N(NC(C)=O)c1nc(Cl)nc(NC(C)(C)C)n1 (configuration not stated) | 0.8 | 7.3 | 2.8 | 0.9 | 19.9 | 2.6
COc1ccc(-c2nc(C(N)=O)c3[nH]c(=O)n(-c4ccccc4OC)c3n2)c(OC)c1 | 0.8 | 12.7 | 5.5 | 0.9 | 19.2 | -1.2
O=C(CCC(=O)OCC(=O)c1ccc(Cl)cc1Cl)Nc1cccc2cccnc12 | 1.1 | 14.4 | 37.5* | 0.9 | -6.3 | 1.9
CCOC(=O)Cc1[nH]nc2c1C(C1C=CCCC1)C(C#N)=C(N)O2 (configuration not stated) | 0.3 | 86.9* | 10.7 | 0.1 | 70.8* | -7.7
Cc1nc2c(Br)cc(Br)cc2cc1O | 0.4 | 28.8 | 37.1* | 0.7 | 62.2* | 2.6
Cn1c(NCCCN2CCOCC2)nc2c1c(=O)n(Cc1ccc(Cl)c(Cl)c1)c(=O)n2C | 0.9 | 14.4 | 8.7 | 0.9 | 6.1 | -2.0
COC(=O)C(NC(C)=O)(Nc1nc(C)cs1)C(F)(F)F (configuration not stated) | 0.8 | 9.7 | 2.7 | 0.9 | 18.8 | -1.9
O=C(O)C1CC(=O)N(Cc2cccs2)C1 (configuration not stated) | 1.2 | -23.0 | 11.4 | 1.2 | -17.2 | -2.5
CCOC(=O)C1=C(C)NC(=O)CC1c1cc2c(cc1Br)OCO2 (configuration not stated) | 0.1 | 98.8* | 12.6 | 0 | 89.8* | -1.6
O=C(CSc1nnc(-c2c[nH]c3ccccc23)o1)N(Cc1ccccc1)c1ccc(F)cc1 | / | / | 52.8* | / | / | -4.8
CC1CCN(S(=O)(=O)c2ccc(S(=O)(=O)NCC3COCCO3)cc2)CC1 (configuration not stated) | 1 | 60.2* | 4.9 | 0.4 | 3.3 | 18.5
Cc1sc(-n2c(C)cc(/C=C3\SC(=S)NC3=O)c2C)c(C#N)c1C | / | / | 23.8 | / | / | 3.4
CCOc1ccc(C(Nc2ccc(C)cc2)P2(=O)OCCC(C)O2)cc1 (configuration not stated) | 0.4 | 54.2* | 28.1 | 0.5 | 57.7* | -7.7
C=CCn1c(-c2cccc3ccccc23)n[nH]c1=S | 0.5 | 92.2* | 16.0 | 0.1 | 52.5* | 0.3
COCCCNC(=O)C1CCC(=O)N1Cc1ccccc1Cl (configuration not stated) | 0.9 | 6.5 | 6.2 | 0.9 | 9.4 | 0.6
CCN(CC)C(=O)C1CCCN(Cc2sccc2C)C1 (configuration not stated) | 1 | 11.4 | 0.5 | 0.9 | 1.2 | -8.9
CC1(C)C(N(O)C(=O)Nc2ccc(Cl)cc2)N(c2ccc(Cl)cc2)C(=O)N1CC(=O)NN (configuration not stated) | 0.6 | 35.2 | 7.9 | 0.6 | 40.6 | -2.9
SMILES | CYP2C9 activ | CYP2C19 inhib | PostGolgi ctrl | CYP2C19 act | CYP2C9 inhib | PostGolgi yeast
CCCCOC(=O)CSc1nc2c(cc1C#N)C(=O)CC(C)(C)C2 | 0.4 | 49.0 | 13.8 | 0.5 | 64.0* | 16.2
COC(=O)c1ccc(N2C(=O)CC(N(C)CCc3ccc(OC)c(OC)c3)C2=O)cc1 (configuration not stated) | 0.5 | 61.5* | 4.0 | 0.4 | 54.5* | 18.9
Cc1ccccc1OCCCC(=O)Nc1ccc(N2CCOCC2)cc1 | 0.7 | 37.2 | / | 0.6 | 26.2 | /
COc1ccccc1NC(=O)C1(C)Cc2ccccc2C(=O)O1 (configuration not stated) | 2.3* | 40.0 | -1.9 | 0.6 | -133.6 | 3.9
COC(=O)C(=O)Nc1nnc(COc2ccccc2)s1 | 1 | -11.8 | 10.2 | 1.1 | 3.0 | -5.7
O=C(CSc1nc(Nc2ccccc2)nc(N2CCOCC2)n1)N1CCc2ccccc21 | 0.5 | 33.4 | 53.6* | 0.7 | 46.4 | -2.5
CCC1CCCCN1CC(=O)Nc1cc(C)nn1-c1nc(C)cc(C)n1 (configuration not stated) | 0.1 | 52.0* | 7.3 | 0.5 | 93.4* | 7.8
COCCn1c(CN2CCN(c3cccc(Cl)c3)CC2)nc2c1c(=O)n(C)c(=O)n2C | 0.2 | 43.7 | 7.4 | 0.6 | 76.7* | -5.7
COc1ccc(-c2nnn(CC(=O)N(CC(=O)NC3CCCC3)Cc3cccs3)n2)cc1OC | 0.6 | 27.5 | -2.3 | 0.7 | 36.2 | -3.8
CC1C(=O)CC(c2ccccc2)N(C)C1c1ccccc1 (configuration not stated) | 0.1 | 99.5* | 21.6 | 0 | 90.0* | -0.2
CN=C1CC(C)(C)CC(=O)/C1=C(/O)CCC(=O)NC | / | / | 5.5 | / | / | 1.7
COCCn1nnnc1C(c1ccc(OC)cc1)N1CCN(c2ccccc2F)CC1 (configuration not stated) | / | / | -3.1 | / | / | -3.6
O=C(CCN1C(=O)COc2ccccc21)NCc1cccs1 | 1.1 | 84.1* | 12.9 | 0.2 | -9.5 | -4.8
Cc1ccc(C(=O)NC(=S)Nc2cccc3c(C)cc(C)nc23)cc1 | 0.9 | 9.3 | 2.8 | 0.9 | 10.5 | -5.5
O=C(NCc1ccc2c(c1)OCO2)C1CCC(CNS(=O)(=O)c2ccc(Cl)cc2)CC1 (configuration not stated) | 1 | -2.8 | -6.6 | 1 | -4.7 | -0.5
Cc1c(NC(=O)CSc2nccn2C)c(=O)n(-c2ccccc2)n1C | 1.1 | -5.7 | 6.1 | 1.1 | -9.1 | -4.2
Cc1nn(C)c(C)c1Sc1ccc(Br)cc1 | 0.8 | 64.4* | 13.8 | 0.4 | 24.7 | -5.7
CC(C)CCOc1ccc(-c2c(=O)n(OCc3ccc([N+](=O)[O-])cc3)c3ccccc3[n+]2[O-])cc1 | 0.7 | 13.7 | 13.2 | 0.9 | 31.8 | 1.1
COc1cc(C(=O)NC(=S)Nc2ccc3oc(=O)ccc3c2)cc(OC)c1OC | 1 | 2.3 | -6.1 | 1 | 3.1 | 7.3
CCCN1CCN(C(=O)Cn2cccc2C(=O)c2ccccc2)CC1 | / | / | 17.4 | / | / | 9.8
Cc1cc(C)cc(OCC(=O)Nc2ccc3c4c(cccc24)CC3)c1 | 1.4 | 7.1 | 7.1 | 0.9 | -37.4 | -10.2
Cc1cc(C)n2nc(SCN3C(=O)c4ccccc4C3=O)nc2n1 | 1.1 | 83.0* | 6.0 | 0.2 | -6.9 | 0.2
C=CCn1c(SCn2nnc3ccccc3c2=O)nnc1C1CCCCC1 | 0.9 | 97.6* | 32.4* | 0 | 9.9 | -7.5
CCn1cnc2sc(C(=O)N3CCN(c4ccc(OC)cc4)CC3)c(C)c2c1=O | 0.4 | 23.8 | 31.8* | 0.8 | 56.8* | -4.3
Cc1ccccc1NC(=O)CSc1nc(Nc2ccccc2)nc(N2CCOCC2)n1 | 0.4 | 49.0 | 4.9 | 0.5 | 62.1* | -8.3
